Gal4-VP16 FLuc = inhibits Gal4-VP16 luciferase reporter, ROR gamma counter-screen; Drosophila S2 Gal4-VP16 UAS-luciferase, luminescence, 20 h; actives 3.5% (n = 310,000); Potency, µM (doses to about 53.6 µM), usual class: inhibitors;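 note: Gal4-VP16 expression switched on by copper sulfate through the metallothionein promoter; nearly all actives have a fitted effect of over 50% in size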
RORg inh = blocks mouse ROR gamma transcriptional activity; actives 5.4% (n = 310,000); Drosophila S2 Gal4-RORgamma UAS-luciferase reporter, 20 h; Potency, µM (top dose mostly 53.6 µM), most hits filed as inhibitors; note: nearly all actives have a fitted effect of over 60% in size
Target sequence (P51450 whole entry, looked up, the tested form may be a part): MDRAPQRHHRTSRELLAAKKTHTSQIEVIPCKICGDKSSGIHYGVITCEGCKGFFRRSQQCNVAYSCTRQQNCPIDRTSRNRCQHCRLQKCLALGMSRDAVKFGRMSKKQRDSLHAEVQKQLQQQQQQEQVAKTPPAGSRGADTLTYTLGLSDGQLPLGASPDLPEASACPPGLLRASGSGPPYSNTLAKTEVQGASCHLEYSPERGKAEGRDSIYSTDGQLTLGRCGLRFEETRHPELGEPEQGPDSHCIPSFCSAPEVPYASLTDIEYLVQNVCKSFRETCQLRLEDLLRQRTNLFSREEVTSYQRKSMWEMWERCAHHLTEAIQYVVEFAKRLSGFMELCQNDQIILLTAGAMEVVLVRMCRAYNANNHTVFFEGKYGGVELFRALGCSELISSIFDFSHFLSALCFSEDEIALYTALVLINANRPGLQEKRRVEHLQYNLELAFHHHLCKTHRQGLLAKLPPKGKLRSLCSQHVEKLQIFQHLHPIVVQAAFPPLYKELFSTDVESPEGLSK
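A Gal4/UAS one-hybrid system in insect cells: metallothionein-promoter Gal4–ROR gamma fusion plus Photinus luciferase reporter. Copper sulfate 700 uM final, 20 hr ambient incubation, luminescent detection after 10 min with reagent.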
SW480 rerep = DNA re-replication induction in SW480 cells; actives 1.8% (n = 340,000); SW480 DNA re-replication, Hoechst DNA content imaging, 48 h; Potency, µM (highest dose often 46.1 µM), hits mostly activators; note: nearly all actives have a fitted effect of over 55% in size
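Image-based DNA-content assay: after two days of treatment, nuclei were labelled with the DNA dye Hoechst and imaged, and hits were compounds raising the count of nuclei showing high fluorescence intensity.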
ELG1 repair inh = inhibitors of ELG1-dependent DNA repair in HEK293T cells; Potency, µM (doses to about 46.1 µM), actives largely listed as inhibitors; actives 2.3% (n = 330,000); HEK293T ELG1-luciferase reporter, luminescence, 16 h; DNA damage induced by 5-fluorouridine; AID 504467; note: nearly all actives have a fitted effect of over 55% in size
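HEK293T cells expressing luciferase-tagged ELG1 (2,000/well) received 5-Fluorouridine plus compound or DMSO for 16 hr at 37 °C. Luciferase was read by ONE-Glo luminescence after 30 min at room temperature.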
MCF10A rerep = induces DNA re-replication in MCF 10a normal breast cells; MCF 10A DNA re-replication, Hoechst nuclear intensity, 48 h; Potency, µM (series often up to 46.1 µM), hits mostly activators; actives 2.9% (n = 350,000); note: nearly all actives have a fitted effect of over 50% in size
Large screens that a line does not name were inactive. Compounds with a hit are over-represented: about 10% of the library has one in this group of screens. Calls come from the whole dose curve; as a rule, active = well fitted curve in the direction sought with a large enough effect; inconclusive = small, poorly fitted or top-dose-only effect, or another doubt; inactive = no such curve, though single readings can be large; an effect the other way counts as inactive or inconclusive.

Cn1c(=O)c2c(nc(N/N=C/c3ccncc3)n2Cc2ccccc2)n(C)c1=O	none
COc1ccc(C(=O)Nc2ccc3oc(-c4cccnc4)nc3c2)cc1OC	ELG1 repair inh inconclusive
Cc1ccc(Cl)cc1NC(=O)c1cc2ccccc2cc1O	Gal4-VP16 FLuc 2.8µM, RORg inh 5µM, SW480 rerep inconclusive, MCF10A rerep 7.3µM
c1ccc(OCc2nc3c4c(ncn3n2)-c2ccccc2CC42CCCC2)cc1	ELG1 repair inh inconclusive, MCF10A rerep inconclusive
Cc1nnc(NC(=O)c2ccc3c(c2)C(=O)N(CC2CCCO2)C3=O)s1 (stereo unspecified)	Gal4-VP16 FLuc inconclusive, SW480 rerep inconclusive, ELG1 repair inh inconclusive, MCF10A rerep 11.6µM
COc1ccc(CCNC(=O)CN(C)S(=O)(=O)c2ccc(OC)cc2)cc1	MCF10A rerep inconclusive
COc1ccc(C2CC(c3ccccc3Br)=NN2c2ccc(S(N)(=O)=O)cc2)cc1 (stereo unspecified)	SW480 rerep 3.7µM, MCF10A rerep inconclusive (no result: Gal4-VP16 FLuc, RORg inh)
Cc1noc(C)c1COc1ccc(C(=O)NNC(=O)c2ccccc2F)cc1	SW480 rerep 12µM (no result: Gal4-VP16 FLuc, RORg inh)
CC1CCC(C(C)C)C(OC(=O)C[n+]2cc(-c3ccc(Cl)cc3)n3c2CCC3)C1 (stereo unspecified)	Gal4-VP16 FLuc inconclusive, ELG1 repair inh inconclusive, MCF10A rerep inconclusive
O=C(COC(=O)c1ccc(Br)o1)NCC(=O)Nc1ccc(F)cc1	none (no result: Gal4-VP16 FLuc, RORg inh)
CCN(CC)CCCNC(=O)CNC(=S)N(CCCN1CCOCC1)Cc1cccs1	none
COc1ccc(-c2c[n+](CC(=O)N3c4ccccc4Sc4ccccc43)c3n2CCC3)cc1	ELG1 repair inh inconclusive, MCF10A rerep inconclusive
CC1CCN(C(=O)CS(=O)(=O)Cc2ccccc2)CC1	ELG1 repair inh inconclusive
CCN(C(=O)COC(=O)CCOc1ccc(C(C)(C)C)cc1)c1c(N)n(Cc2ccccc2)c(=O)[nH]c1=O	MCF10A rerep 23µM (no result: Gal4-VP16 FLuc, RORg inh, ELG1 repair inh)
FC(F)Sc1ccc(NC(=S)NCC2CCCCC2)cc1	Gal4-VP16 FLuc 10µM, RORg inh 8.9µM, SW480 rerep inconclusive, MCF10A rerep inconclusive
CC(C)Cc1ccc(C(C)C(N)=NCCc2ccccc2)cc1 (stereo unspecified)	RORg inh inconclusive, SW480 rerep 6.5µM, ELG1 repair inh inconclusive, MCF10A rerep inconclusive
CC1CCN(C(=O)c2scc3c2OCCO3)CC1	ELG1 repair inh 18.4µM
Cc1cc2nc(C3CCCN(C(=O)NCc4ccccc4)C3)[nH]c2cc1C (stereo unspecified)	ELG1 repair inh inconclusive
CC(C)(CNC(=O)c1cc(-c2ccc(Cl)s2)nc2ccccc12)N1CCOCC1	SW480 rerep 23µM, MCF10A rerep inconclusive (no result: Gal4-VP16 FLuc, RORg inh)
COc1ccc(NC(=S)Nc2ccc(OC)cc2OC)c(OC)c1	Gal4-VP16 FLuc inconclusive, RORg inh inconclusive
N#Cc1c2c(c(Nc3ccc(F)cc3)n3c1nc1ccccc13)CCCC2	MCF10A rerep inconclusive (no result: Gal4-VP16 FLuc, RORg inh, ELG1 repair inh)
C/C(=N\N1CCN(C2c3ccccc3-c3ccccc32)CC1)c1ccco1	none
O=C(Nc1nccs1)c1cc(-c2ccco2)nc2ccccc12	ELG1 repair inh inconclusive
COc1ccc(-c2cc(-c3cccs3)nc3sc(C#N)c(N)c23)cc1	SW480 rerep inconclusive, ELG1 repair inh inconclusive, MCF10A rerep 16.4µM
CCC(C)Sc1nc2c(c(=O)[nH]c(=O)n2C)n1CC(O)COc1ccccc1C (stereo unspecified)	ELG1 repair inh 16µM, MCF10A rerep inconclusive
COc1ccc(CNC(=O)C2CCN(S(=O)(=O)c3c(C)n[nH]c3C)CC2)cc1	ELG1 repair inh inconclusive
O=C(NCc1ccccc1Cl)c1ccc2c(c1)OCO2	none
O=C(COc1ccccc1/C=C1\SC(=S)NC1=O)Nc1ccc(F)cc1	SW480 rerep inconclusive, ELG1 repair inh inconclusive, MCF10A rerep 1.5µM (no result: Gal4-VP16 FLuc, RORg inh)
CCc1ccc(Nc2nc3ccccc3c(=O)s2)cc1	Gal4-VP16 FLuc 1.41µM, RORg inh 0.891µM
O=C(NC1C2CCCC1CN(C1CC1)C2)c1ccc(Cl)cc1 (stereo unspecified)	RORg inh inconclusive
COc1cc([C@@H]2CC(=O)c3c(O)cc(O)cc3O2)ccc1O	none (no result: SW480 rerep, ELG1 repair inh, MCF10A rerep)
CC1CCCCC1NC(=S)NC(=O)c1cccs1 (stereo unspecified)	Gal4-VP16 FLuc 13µM, RORg inh 1.6µM
Cc1ccc(NC(=S)NNC(=S)Nc2ccc(C)cc2)cc1	none (no result: Gal4-VP16 FLuc, RORg inh, ELG1 repair inh)
CCOC(=O)Cn1c(=O)oc2cc(S(=O)(=O)NCCCc3ccccc3)ccc21	Gal4-VP16 FLuc 12.6µM, RORg inh inconclusive

Source: PubChem BioAssay
